Experimental data published in the supplement of paper PMC3334620.
In all, about 33,000 sequences were measured (“E-score (-0.5 to 0.5)”: median about -0.054, highest 2% from about 0.35 on). What follows is part of a selection rich in the highest values, with near analogues and random picks from the rest.

Each sequence was assayed against T1, Stb5 (UniProt P38699) (assay: PBM E-score (8-mer binding enrichment) (E-score (-0.5 to 0.5)); higher = stronger / more preferred TF binding). Settings: protein concentration: 200 nM; construct: GST-full length.
T1 sequence: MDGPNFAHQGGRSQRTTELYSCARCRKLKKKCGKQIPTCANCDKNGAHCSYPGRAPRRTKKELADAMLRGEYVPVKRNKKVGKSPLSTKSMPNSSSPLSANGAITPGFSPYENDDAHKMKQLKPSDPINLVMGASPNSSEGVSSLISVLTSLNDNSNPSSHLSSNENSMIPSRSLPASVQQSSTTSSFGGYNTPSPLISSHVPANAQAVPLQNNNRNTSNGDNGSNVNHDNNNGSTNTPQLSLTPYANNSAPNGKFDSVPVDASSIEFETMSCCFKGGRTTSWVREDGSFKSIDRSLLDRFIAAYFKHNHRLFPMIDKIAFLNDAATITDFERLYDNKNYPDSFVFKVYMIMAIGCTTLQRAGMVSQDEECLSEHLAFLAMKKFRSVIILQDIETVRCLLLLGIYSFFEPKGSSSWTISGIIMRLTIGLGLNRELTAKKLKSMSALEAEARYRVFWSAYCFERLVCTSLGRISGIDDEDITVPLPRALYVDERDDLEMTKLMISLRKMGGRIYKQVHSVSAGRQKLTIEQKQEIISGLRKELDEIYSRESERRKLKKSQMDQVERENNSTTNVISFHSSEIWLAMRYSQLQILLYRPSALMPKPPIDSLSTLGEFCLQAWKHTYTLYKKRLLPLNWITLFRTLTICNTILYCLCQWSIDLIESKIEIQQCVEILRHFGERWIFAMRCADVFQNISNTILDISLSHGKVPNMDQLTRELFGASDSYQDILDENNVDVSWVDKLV
Outline: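 Bound GST-tagged yeast transcription factors, applied at about 100-200 nM to double-stranded universal all-10-mer Agilent arrays, were detected with fluorescent anti-GST. Scans were normalised with masliner. A modified Wilcoxon-Mann-Whitney statistic, the E-score, was assigned to each ungapped eight-base word pooled with its reverse complement by the Universal PBM Analysis Suite.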

Sequence	PBM E-score
AGAGACGG	0.0766
CGGGTCTC	0.151
TTCACAAA	-0.00748
TAAATCTA	-0.0639
CGGGCTCC	0.0609
AAAGTATG	-0.172
GCGCTAGA	0.112
CTGTTCGC	-0.0755
GACATCCA	-0.0118
CACAAAAG	0.0345
GGAGCCAA	0.00764
CCCAGTAA	-0.198
ACCAGCGA	0.0766
AAAACGCG	0.0108
CACTTGCG	-0.0879
CATCTCCG	0.276
CCGTCCGC	0.292
CACCGTTA	0.367
AGCGGTCC	0.327
AGACACCA	-0.13
AGGAGCTA	-0.0145
GGGGGGTA	0.0523
AGGTCGGC	0.293
AGACCGAC	0.385
ACTCCGAT	0.344

Sequence	PBM E-score
CCCGCCGA	0.345
CGAGCGGC	0.318
CCGTCTCC	0.22
ATGAAAGG	0.0036
ATTCCCGA	0.379
AATTCTCG	-0.186
ATCTACAT	-0.193
CAATGGCA	0.022
CCTTTTGA	-0.106
CCAGAAGC	0.0499
CGCCAGTC	0.131
AAACCGAG	-0.0377
CACCGTAC	0.213
GCACTCTA	-0.0909
CCCGCCCA	0.258
GAAAACCC	0.278
CCAGTATA	-0.066
CATGCCGC	0.312
CAGCCCGC	0.141
CGGGTTAA	0.221
CGGCACCA	0.394
GAGCGGAA	0.308
AGCCGCGC	0.173
GACACCTC	-0.0935
CCGCCGAC	0.356

Sequence	PBM E-score
ACGCCGTA	0.204
GCTCTGAA	-0.166
ACGGGCCT	0.376
ATAAACCA	-0.078
ACCCCGAT	0.441
AGGAGCAC	-0.252
ATGGTCAG	-0.183
GATGAGAC	-0.136
CGGGTTAC	0.0485
CGTGTTAC	-0.0374
AGGGGTTC	-0.15
TACCACGA	-0.267
CCCGAGCA	-0.166
GAGCCGAC	0.201
AAGCGTGC	-0.171
CGCTCCGC	0.164
AATGTGCA	-0.241
AGCCCGGG	0.189
AAGCCTCT	-0.318
AGTGGCAA	-0.04
AGAGTTAA	-0.131
AGGGTATA	0.217
AAGCCCTG	-0.101
AATGTAGT	-0.128
ATAGCCGC	0.312

Sequence	PBM E-score
GCGACGGA	0.283
TCACCGGA	0.343
AAATCCGC	0.354
CGGTGTAG	0.323
CGCCGATA	0.36
ACGGACAT	0.41
AGAACCAC	0.0238
CATAAGCG	0.0871
GGCGGTGA	0.376
ACACTATG	-0.13
ATTAGCTG	-0.119
CGGACTTC	0.374
AAGTGCCG	0.409
ATTCCGTC	0.141
AATGCGGA	0.2
AAACGAAC	-0.193
AACCCCGG	0.453
GACGCCGC	0.406
ATCTCCGG	0.423
AGGGAATA	0.0674
CGGACCGA	0.4
ATGACCGA	0.31
ACTGGCGC	-0.0545
ATATGAAA	-0.119
ATTCAGCC	-0.129

Sequence	PBM E-score
GGACTTAA	0.373
CGACGGAA	0.262
AACGGAGA	0.247
CGGAGTGC	0.198
CGGCCATC	0.157
GCCGACAC	0.239
ACGGGAAC	0.205
AGCGCAGA	-0.0263
ACCCGGGG	0.185
CAAGAGGG	-0.306
TGGAAGAA	-0.0838
GAGCGGAC	0.376
CTAAGGCC	0.262
CCCGGGTA	0.101
GAAGCGGA	0.282
CGGCGACG	0.194
AATAGCAG	-0.0777
CGCACCGA	0.272
GCACCGAC	0.45
CCTTGGCA	-0.227
GGGTGACA	0.0889
GGCTCCGA	0.0871
CGGCAATC	0.185
AATATGCT	0.00961
CTGTCGGA	0.349

Sequence	PBM E-score
AACAGGCA	-0.186
GCCGGTGA	0.316
CTACATGC	-0.179
AATGCCTG	-0.102
CGCACTTC	0.0228
GATATCCA	-0.16
ACGGCGTA	0.0801
ACCGGCGA	0.281
GGTTCCGA	0.126
AGACGCCG	0.399
AACCCCCA	-0.0755
TACGGTGA	0.16
CTACCGAC	0.264
AGCGGTGA	0.387
GTCCCCGA	0.185
ATACCCCC	0.351
GATCGGGC	0.301
ACCGACAA	0.369
GGGGTGTA	0.178
AAAAAGAT	-0.291
TCCGACGA	0.252
CTCACCGA	0.248
CACCGCGC	0.401
CCCTCCGG	0.122
ACTACCGG	0.279

Sequence	PBM E-score
TCCTCCGA	0.157
CACACCGG	0.327
CGCAGCAG	-0.0406
GCTTGAAA	-0.11
CATTGGCC	-0.214
ACCACCGT	0.354
CACCGCTC	0.402
CTTTTTGA	-0.162
CTCGGGGA	0.0793
GGGGAATA	0.174
CGTCGGGC	0.361
AAAACCCG	0.379
CCGCCGCG	0.363
TAAATGCA	-0.18
AGATCCAC	-0.00803
TAGTCGAA	-0.0837
AATTCCTA	-0.258
GTCCCGAA	0.121
TGGACTAA	-0.0846
ACGGGGAG	0.202
CCAATATA	-0.07
CGGTCGTC	0.0319
ATTCGCGG	0.171
GCGGCTAC	0.192
GAGATTGC	-0.0088

Sequence	PBM E-score
AAGCCCGA	0.43
AATGTCCG	0.438
GGGTCATA	-0.00196
AAGACTAG	-0.389
CGGTGTCA	0.471
CTCTAATA	-0.188
CACACATC	-0.15
GACGGACA	0.372
ACCGCCCT	0.268
ATGTCCCG	0.219
GCCATACA	-0.138
ACGGCGTC	0.392
CAGCAGTC	-0.115
TGTGCTAA	0.0576
CTGCTGGC	-0.124
ACGGTGAT	0.367
CTGGGGCC	-0.0638
CGAGCGGA	0.385
AGAGTTAC	-0.241
TCCCGCCA	0.205
CGAAGTTC	-0.147
TTCTCCAA	-0.0481
CCCTCACC	-0.225
GGGATGAA	0.0485
CTTCCCGC	0.129

Sequence	PBM E-score
ACGTACCC	0.0314
CCCTGTAA	-0.0001
CGGGAGGC	-0.136
AGAATTCG	-0.146
GGCTCTTA	0.0283
CGGAGACA	0.398
AGGTCCAA	-0.167
AGGCCCGC	0.36
CGGTAGTA	0.385
CCCCGCTC	0.371
AGGCCCAG	-0.226
ATGCCGCC	0.423
CGGCTCTA	0.391
GAAGTTCC	0.0956
ACGTCATC	-0.115
CAGTCCGA	0.273
TGAGTTAA	-0.155
AACGGAGT	0.378
CACACCGA	0.344
GGCCGGAC	0.331
CGCGGGAA	0.272
CTCTTAAA	-0.0109
CACGGTGC	0.306
CTGCCCGC	0.06
AGTCTGTG	-0.27

Sequence	PBM E-score
AGTCTGGG	-0.291
GGCACCCA	-0.036
CACAATGA	-0.244
AAGTTCTG	-0.231
GACCGGAC	0.387
ACTTTGGG	-0.0994
CCCCGATA	0.339
GGCAGTAC	0.0214
CAATACCG	0.332
CTTGCCAC	-0.0929
TACAGATA	0.048
ACCCCGGC	0.343
AAAGCCGC	0.365
AAAGCGCG	0.121
AATCGGAC	0.362
CGGTAACC	0.165
TCACGCGA	-0.0286
CGGCGGGC	0.361
ACCACCTA	-0.134
ATCCCCGG	0.379
AATCCGGG	0.233
AACCGGTA	0.261
ATCGGTTG	0.0401
AACCTTGC	-0.0575
TGTGTTAA	-0.145

Sequence	PBM E-score
AAGGCCGT	0.421
AGCTTTTG	-0.139
CTATAATC	0.019
CAATGCCG	0.334
GGGTTCTA	0.162
AATCCCCT	-0.165
CCCGAGAC	0.146
AAACTGAT	-0.104
AACGGGGG	0.296
GGTGATAC	0.369
CAATTTTA	-0.00732
ACGCCGTG	0.297
ATAAGGGC	0.0814
TGGAGACA	-0.254
TCCACCAA	-0.103
CGGTCCTC	0.16
AGATAACA	-0.0529
TGCCAGAA	-0.307
CTGCCGAC	0.15
GGGGGACA	-0.187
GAAACGTA	-0.0447
GAACCGCC	0.187
CGGTGAAG	0.12
GCACCGCA	0.361
GGGGTATA	0.26

Sequence	PBM E-score
GAGTTTAC	0.115
GAGAGTGC	-0.209
CGGATATC	0.193
CATTCCCG	0.203
AAAATGTT	-0.267
CGAGTTTA	0.179
AAACCAGG	-0.00613
CGCAAGGA	-0.0543
AGTCGGGC	0.312
CGGGCTTA	0.473
CGTGAGGC	-0.133
ATACACCC	0.254
GCATAAGC	0.0731
CCGATCGG	0.413
CGGAATTC	0.0284
ACCTCTAT	-0.163
ACCGTGGC	0.0612
AGGGTGTC	-0.106
GCGCCAGC	0.112
CGGCGATA	0.463
CATCGGAC	0.34
ATCGCCTC	-0.271
CCGCGGTC	0.32
CCGCGGTA	0.399
AAGTCCTC	-0.066

Sequence	PBM E-score
CCTTATCC	0.00435
CTTTAAGA	0.0831
GGGTTTCA	0.19
AGTACCGG	0.367
GCCCTTAA	0.191
GCAGTTCA	-0.151
GGGAGTGA	-0.0152
ATGCCGGC	0.301
ACCGCGGG	0.317
ACCGCGGT	0.39
CCTGAGCG	-0.0867
AAGATCGC	-0.0115
CAGACACC	0.0808
ATCAAGGA	-0.12
GACCGCAC	0.18
AACCCGGG	0.262
CAGCGCAA	-0.0211
GGGATCTA	0.0662
AGCTCCTG	-0.18
GGAACAGA	-0.104
GCAACTTA	-0.0671
AACCCCAA	-0.0237
AAGACCTT	-0.073
CGCTTGGA	-0.0324
ACCGGACC	0.354

Sequence	PBM E-score
CTTCCCGA	0.0298
GGTGTAAC	0.381
AAGAACAT	-0.0596
ATGACCGC	0.381
CGCGTCAC	-0.194
GTAAGCCA	-0.243
AGATTCAA	-0.16
AACGGGGC	0.294
AGTCTTAC	-0.185
GCCGCCAA	0.24
GCCCTACC	-0.0725
AAGAGTCC	0.118
AATGCTGT	-0.0756
CAGCCCCG	0.267
AGCTCCGG	0.362
CTTTTATC	0.161
ACGTCCGA	0.333
CTAATCCA	-0.106
CCCGAACC	0.144
